Compounds without any hit were thinned out: in the full panel of roughly 79,000, 15% have a hit. Values without a mark were called inactive. Cut-off read from the data, not from the text of the source: active = growth inhibition above about 70%; inactive = the rest.
Assay: NCI Yeast Anticancer Drug Screen. Data for the mec2-1 strain (AID 157)
Conditions: S. cerevisiae mec2-1 strain, at 50.0 µM, stronger effect = higher value
Description: Growth inhibition of yeast strains with defined genetic alterations is measured as a screen for potential anti-cancer activity. Selected strains with alterations in DNA damage repair or cell cycle control were exposed to compounds and growth inhibition was measured relative to vehicle treated controls. The strain used in this assay is mec2-1

| SMILES | growth inhibition |
| --- | --- |
| O=C(O)c1cccc(-n2ncc(Cl)c(Cl)c2=O)c1 | -0.95% |
| Cc1ccc(S(=O)(=O)CCCl)cc1 | -7.35% |
| C=CCc1cc(OC)c(O)c(OC)c1 | 1.3% |
| CCN(C(C)=O)c1ccc([N+](=O)[O-])cc1 | -1.65% |
| CC(=O)c1cccc(N(C)S(=O)(=O)c2ccc(C)cc2)c1 | 7.1% |
| O=C1C=C(c2ccccc2)C(O)(c2ccccc2)C1 (stereo not given) | 6.85% |
| Nc1cc2ccccc2c(O)c1O | 35% |
| OC(CCN1CCCCC1)(c1ccccc1)c1ccccc1 | -21.9% |
| Cc1ccc(S(=O)(=O)Oc2ccc3sc4c(CO)ccc(NCCN(C)C)c4c(=O)c3c2)cc1 | 26.4% |
| COC(=O)c1cccc([N+](=O)[O-])c1 | -5.7% |
| CCOC(=O)C(C#N)=C1CCN(C)CC1 | -4.75% |
| O=C(c1ccccc1O)N1CCCC1 | 7.15% |
| COc1cc(-c2ccc(NC(=O)CC(C)=O)c(OC)c2)ccc1NC(=O)CC(C)=O | -26.6% |
| CCOC(=O)/C(C)=C\c1ccc(OC)c(OC)c1 | -11.2% |
| CC(CO)(CO)C(=O)O | -31.4% |
| CN(C)c1ccc2nc3ccc(=[N+](C)C)cc-3oc2c1 | -12.4% |
| COc1cccc2c1Cc1ccccc1-2 | -3.6% |
| CCCCCCCCCCCCCCCCCC(=O)NCCNC(=O)CCCCCCCCCCCCCCCCC | -27.6% |
| CCCCCCCCNC(=O)C(C)C | 30.1% |
| COc1cc(CC#N)c([N+](=O)[O-])cc1OC | -22.1% |

| SMILES | growth inhibition |
| --- | --- |
| O=C(c1cccc(C(=O)c2ccc3c4c(cccc24)C(=O)N(c2ccccc2)C3=O)c1)c1ccc2c3c(cccc13)C(=O)N(c1ccccc1)C2=O | -36.8% |
| O=C(c1ccccc1)c1ccc(-c2ccc(O)cc2)cc1 | 23.5% |
| CC(C)(C)[Si](C)(C)OCC1OC(n2cnc3c(N)ncnc32)CC1OS(C)(=O)=O (stereo not given) | -21.6% |
| Cc1ccc(NC(=S)N2CCOCC2)cc1C | -17.4% |
| CN(C)c1ccc(/C=C/C(=O)c2ccc(NC(N)=O)cc2)cc1 | 1.9% |
| O=[N+]([O-])c1c(O)c(CNCCCO)cc(CNCCCO)c1O | 29.8% |
| O=C(O)Cc1ccccn1 | -49.1% |
| Cc1[nH]c(=S)[nH]c(=O)c1C | -28.3% |
| CCCCN(C=S)CCCC | -2% |
| CCOC(=O)c1c[nH][nH]c1=O | -8.45% |
| NNC(=O)c1ccccc1N | 4.35% |
| OC(CBr)CCBr (stereo not given) | -31.1% |
| CCCCCC/C=C\CCCCCCCCCc1cc(O)cc(OC)c1O | 4.45% |
| NC(=S)N/N=C/c1ccc(OC(=O)COc2ccc(Cl)cc2)cn1 | 7.85% |
| CC(=O)Nc1ccc(O)c(C)c1 | 3.35% |
| Nc1ccccc1SC1CC(=O)N(c2ccc(Cl)c(Cl)c2)C1=O (stereo not given) | -21.6% |
| CC(=O)c1cccs1 | -0.05% |
| Cc1ccc(C)c2c1CCC2=O | 3.85% |
| CCCC(=O)c1cccs1 | 9.85% |
| Oc1ccc2ccccc2c1CN1CCOCC1 | 5.4% |
